# Data reported in PubChem BioAssay.
# Calls of active or inactive are those of the source.
# Assays:
# Albumin (Bos taurus) = Albumin (Bos taurus) (UniProt P02769); assay: bovine serum albumin binders on microarray, profiling panel, artefact control for SMM control protein annotation, biochemical, small-molecule microarray, Alexa647 label, 635/667 nm fluorescence (AID 1118); settings: BSA-A647 binding, fluorescence 635 nm, higher = more signal;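 note: score merges 667 nm emission intensity and signal-to-noise per printed compound spot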
# Chain of Albumin (Bos taurus) (P02769 whole entry, looked up): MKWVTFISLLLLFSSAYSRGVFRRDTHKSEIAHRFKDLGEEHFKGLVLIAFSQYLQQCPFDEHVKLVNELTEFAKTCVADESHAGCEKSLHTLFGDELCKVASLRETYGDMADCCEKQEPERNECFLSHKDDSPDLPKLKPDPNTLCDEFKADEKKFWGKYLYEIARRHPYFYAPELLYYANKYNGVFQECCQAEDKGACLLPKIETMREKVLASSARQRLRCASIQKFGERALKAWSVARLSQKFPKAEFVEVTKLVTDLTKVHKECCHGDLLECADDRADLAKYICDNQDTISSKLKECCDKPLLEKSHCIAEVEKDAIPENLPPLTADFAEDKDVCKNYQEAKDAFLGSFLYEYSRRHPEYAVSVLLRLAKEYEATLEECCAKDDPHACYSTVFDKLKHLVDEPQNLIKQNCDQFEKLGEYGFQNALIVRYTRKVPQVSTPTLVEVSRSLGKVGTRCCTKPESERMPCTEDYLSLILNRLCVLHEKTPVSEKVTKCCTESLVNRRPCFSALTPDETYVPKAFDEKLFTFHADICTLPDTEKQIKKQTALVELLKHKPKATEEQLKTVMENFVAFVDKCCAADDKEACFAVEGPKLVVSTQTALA
# [1] = small-molecule microarray binders of probe aXIP, primary screen, biochemical, NeuroSMM set, 635/667 nm fluorescence (AID 1119); settings: higher = more signal, called active from +8 up or from −8 down;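 note: probe is the protein aXip251-270 applied at 1 µg/mL to compound-printed slides; binding of probe to printed compounds measured as 667 nm fluorescence plus signal to noise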
# [2] = small-molecule binders of probe aNOTCH3, primary screen, biochemical, small-molecule microarray, 635/667 nm fluorescence (AID 1120); settings: higher = more signal;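 note: probe is a biotin-tagged antibody raised against NOTCH3 rather than NOTCH3 protein; score merges spot fluorescence near 667 nm with spot signal to noise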
# [3] = small-molecule binders of probe aNOTCH2, primary screen, biochemical, small-molecule microarray, 635/667 nm fluorescence (AID 1121); settings: higher = more signal;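 note: score merges feature fluorescence read at 667 nm with its signal to noise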
# [4] = molecular target: Carbonic anhydrase 2 (Homo sapiens) (UniProt P00918); assay: CAII small-molecule binders, profiling panel, biochemical, small-molecule microarray, Alexa647-labelled CAII (AID 1122); settings: CAII-A647 binding fluorescence, higher = more signal
# [5] = COS7 lysate on small-molecule microarray, probe aHis, 635 nm (AID 1123); settings: COS7 cell lysate, fluorescence, higher = more signal;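 note: z-score combines 667nm fluorescence intensity with signal-to-noise per printed compound spot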
# [6] = compound binding in COS7 lysate, probe aLAP1, primary screen, cell lysate, small-molecule microarray (AID 1124); settings: probe aLAP1, fluorescence, higher = more signal;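 note: lysate comes from COS7 cells expressing LAP1 and is applied at 0.3 µg/mL; score merges spot fluorescence near 667 nm with signal-to-noise over triplicate slides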
# Sam68 (KHDRBS1) = assay: Sam68 small-molecule binders, primary screen, biochemical, small-molecule microarray, 635 nm fluorescence (AID 1125); settings: small-molecule microarray binding, higher = more signal;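 note: score merges 667 nm channel intensity with signal to noise over triplicate slides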
# [7] = test system: Chordin-like protein 2 (CHRDL2); assay: CHRDL2 small-molecule binders, primary screen, biochemical, small-molecule microarray, 635 nm fluorescence (AID 1126); settings: small-molecule microarray binding, fluorescence 635 nm; higher = more signal;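 note: printed compound slides probed with Chrdl2 protein at 4 µg/mL for 1 h at 4 C; score merges 667 nm emission intensity with signal to noise over three replicate slides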
# [8] = molecular target: Concanavalin-A (Canavalia ensiformis) (UniProt P02866); assay: ConA small-molecule binders, primary screen, artefact control for SMM control protein annotation, biochemical, small-molecule microarray, Alexa647 label, 635 nm (AID 1127); settings: ConA-A647 binding fluorescence, higher = more signal;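 note: z combines 667 nm emission intensity with signal-to-noise across three replicate slides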
# Chain of Concanavalin-A (Canavalia ensiformis) (P02866 whole entry, looked up): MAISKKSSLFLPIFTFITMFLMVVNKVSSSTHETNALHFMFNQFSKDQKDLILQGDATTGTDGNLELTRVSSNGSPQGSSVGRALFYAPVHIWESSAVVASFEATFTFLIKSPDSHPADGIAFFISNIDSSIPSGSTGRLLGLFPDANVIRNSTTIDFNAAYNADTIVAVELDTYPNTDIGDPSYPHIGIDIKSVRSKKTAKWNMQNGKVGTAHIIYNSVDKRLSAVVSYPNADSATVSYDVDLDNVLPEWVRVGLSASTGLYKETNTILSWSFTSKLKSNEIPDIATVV
# [9] = anti-His antibody binders, primary screen, artefact control for SMM control protein annotation, biochemical, small-molecule microarray, 635 nm fluorescence (AID 1128); settings: anti-His Alexa647 antibody binding, higher = more signal;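 note: score merges feature fluorescence with signal-to-noise for each printed compound spot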
# [10] = test system: Human papillomavirus type 1a E7 protein (residues 1-88); assay: HPV1a E7 small-molecule binders, primary screen, biochemical, small-molecule microarray, residues 1-88, 635 nm (AID 1129); settings: small-molecule microarray binding, fluorescence 635 nm; higher = more signal
# [11] = molecular target: Focal adhesion kinase 1 (Homo sapiens) (UniProt Q05397); assay: small-molecule microarray binders of FAK, primary screen, biochemical, 635/667 nm fluorescence, BSA, DTT (AID 1130); settings: PTK2 binding, 635 nm fluorescence, higher = more signal;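 note: composite of spot emission at 667 nm and signal to noise over triplicate slides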
# Chain of Focal adhesion kinase 1 (Homo sapiens) (Q05397 whole entry, looked up): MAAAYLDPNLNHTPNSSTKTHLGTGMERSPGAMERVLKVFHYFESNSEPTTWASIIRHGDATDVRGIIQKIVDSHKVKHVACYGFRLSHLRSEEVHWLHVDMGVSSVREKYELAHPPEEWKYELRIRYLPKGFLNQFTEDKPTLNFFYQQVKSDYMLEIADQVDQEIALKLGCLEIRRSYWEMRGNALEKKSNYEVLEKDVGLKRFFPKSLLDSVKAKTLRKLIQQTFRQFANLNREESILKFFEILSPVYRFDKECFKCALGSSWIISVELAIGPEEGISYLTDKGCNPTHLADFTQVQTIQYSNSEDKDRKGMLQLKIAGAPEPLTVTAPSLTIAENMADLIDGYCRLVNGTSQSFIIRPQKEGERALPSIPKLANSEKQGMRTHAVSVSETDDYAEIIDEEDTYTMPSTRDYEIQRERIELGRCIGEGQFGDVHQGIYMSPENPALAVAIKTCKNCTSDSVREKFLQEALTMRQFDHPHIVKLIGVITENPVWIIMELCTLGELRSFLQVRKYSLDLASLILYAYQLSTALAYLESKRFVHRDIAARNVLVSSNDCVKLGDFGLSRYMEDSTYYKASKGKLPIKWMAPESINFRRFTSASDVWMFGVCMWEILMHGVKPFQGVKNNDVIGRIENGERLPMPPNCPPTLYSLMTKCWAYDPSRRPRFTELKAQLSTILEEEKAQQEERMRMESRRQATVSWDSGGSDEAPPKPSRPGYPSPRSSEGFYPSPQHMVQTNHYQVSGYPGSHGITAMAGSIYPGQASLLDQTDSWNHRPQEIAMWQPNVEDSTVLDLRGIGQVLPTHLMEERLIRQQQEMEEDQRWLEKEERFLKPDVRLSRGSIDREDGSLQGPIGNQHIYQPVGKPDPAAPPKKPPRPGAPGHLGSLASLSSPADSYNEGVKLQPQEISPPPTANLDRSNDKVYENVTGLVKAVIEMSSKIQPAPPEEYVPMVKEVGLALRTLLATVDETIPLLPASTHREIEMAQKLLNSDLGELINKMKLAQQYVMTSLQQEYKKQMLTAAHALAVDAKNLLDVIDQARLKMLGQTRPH
# [12] = test system: Fibrinogen (Alexa647-labelled); assay: fibrinogen binders on compound microarrays, profiling panel, artefact control for SMM control-protein annotation, biochemical, small-molecule microarray, 635/667 nm fluorescence (AID 1131); settings: fibrinogen-A647 binding fluorescence, higher = more signal;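 note: z-score merges 667 nm fluorescence with per-spot signal-to-noise over triplicate slides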
# [13] = molecular target: Follistatin (Homo sapiens) (UniProt P19883); assay: follistatin binders on small-molecule microarrays, primary screen, biochemical, small-molecule microarray, 635/667 nm fluorescence (AID 1132); settings: FST binding, 635 nm fluorescence, higher = more signal
# Chain of Follistatin (Homo sapiens) (P19883 whole entry, looked up): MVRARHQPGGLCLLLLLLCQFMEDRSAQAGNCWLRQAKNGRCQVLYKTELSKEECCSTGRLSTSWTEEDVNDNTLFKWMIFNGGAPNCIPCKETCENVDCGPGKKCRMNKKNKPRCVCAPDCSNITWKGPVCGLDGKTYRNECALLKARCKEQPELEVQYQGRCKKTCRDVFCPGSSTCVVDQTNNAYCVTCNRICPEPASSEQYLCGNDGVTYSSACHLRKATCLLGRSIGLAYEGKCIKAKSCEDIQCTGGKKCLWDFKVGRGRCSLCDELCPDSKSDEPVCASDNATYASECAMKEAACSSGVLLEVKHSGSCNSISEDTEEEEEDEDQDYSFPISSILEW
# [14] = molecular target: Fibroblast growth factor 2 (Homo sapiens) (UniProt P09038); assay: FGF2 binders on small-molecule microarrays, primary screen, biochemical, small-molecule microarray, 635/667 nm fluorescence (AID 1133); settings: small-molecule microarray binding, FGF2, fluorescence 635/667; higher = more signal
# Chain of Fibroblast growth factor 2 (Homo sapiens) (P09038 whole entry, looked up): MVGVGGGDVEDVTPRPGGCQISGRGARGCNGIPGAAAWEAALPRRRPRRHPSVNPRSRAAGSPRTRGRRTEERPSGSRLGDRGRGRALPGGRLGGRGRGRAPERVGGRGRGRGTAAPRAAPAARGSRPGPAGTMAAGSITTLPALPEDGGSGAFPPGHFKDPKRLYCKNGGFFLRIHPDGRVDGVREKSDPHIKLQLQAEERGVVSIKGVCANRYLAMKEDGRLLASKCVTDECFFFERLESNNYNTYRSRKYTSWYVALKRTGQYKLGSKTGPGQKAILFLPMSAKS
# [15] = mitochondrial membrane potential change in A549 cells, profiling panel, cell-based, JC-1 fluorescence, basal, 24 h, 100 nL (AID 1138); settings: higher = more signal;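 note: A549 lung adenocarcinoma cells under basal conditions with no added stimulus; test concentration not given here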
# Lefty1 = Lefty1 binders on small-molecule microarrays, primary screen, biochemical, small-molecule microarray, 635/667 nm fluorescence (AID 1139); settings: small-molecule microarray binding, fluorescence 635/667; higher = more signal
# [16] = test system: wheat germ agglutinin (Triticum aestivum), Alexa647-labelled; assay: wheat germ agglutinin binders on compound microarrays, profiling panel, artefact control for SMM control-protein annotation, biochemical, small-molecule microarray, 635/667 nm fluorescence (AID 1140); settings: WGA-A647 binding, 635 nm fluorescence, higher = more signal;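 note: score merges 667 nm feature emission with signal to noise over triplicate slides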
# [17] = molecular target: Luciferin 4-monooxygenase (Photinus pyralis) (UniProt P08659); assay: firefly luciferase enzyme inhibitors, primary screen, biochemical, luminescence, purified enzyme, 2006 set (AID 1141); settings: SteadyGlo luminescence, 30 min, higher = more signal, called active from +8 up or from −8 down;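 note: cell-free assay with purified firefly luciferase at 100 ng per well in PBS; test concentration not given here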
# Chain of Luciferin 4-monooxygenase (Photinus pyralis) (P08659 whole entry, looked up): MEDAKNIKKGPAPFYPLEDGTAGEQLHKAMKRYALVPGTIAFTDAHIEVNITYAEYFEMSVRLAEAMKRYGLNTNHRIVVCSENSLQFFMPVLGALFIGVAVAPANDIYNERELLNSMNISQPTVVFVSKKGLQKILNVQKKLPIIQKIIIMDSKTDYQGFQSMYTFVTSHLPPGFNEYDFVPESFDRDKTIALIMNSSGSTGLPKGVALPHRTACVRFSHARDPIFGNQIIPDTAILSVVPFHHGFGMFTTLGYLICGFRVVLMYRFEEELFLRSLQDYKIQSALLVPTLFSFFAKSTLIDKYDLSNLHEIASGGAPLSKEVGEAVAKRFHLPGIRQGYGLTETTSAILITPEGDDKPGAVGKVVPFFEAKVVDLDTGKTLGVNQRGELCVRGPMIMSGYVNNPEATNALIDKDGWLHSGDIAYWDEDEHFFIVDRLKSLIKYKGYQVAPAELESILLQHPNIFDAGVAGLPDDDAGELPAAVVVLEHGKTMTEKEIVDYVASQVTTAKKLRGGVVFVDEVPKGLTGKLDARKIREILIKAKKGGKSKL
Compound,composite z-score (Albumin (Bos taurus)),composite Z-score [1],composite z-score [2],composite z-score [3],composite z-score [4],composite z-score [5],composite z-score [6],composite z-score (Sam68 (KHDRBS1)),composite z-score [7],composite z-score [8],composite z-score [9],composite z-score [10],composite z-score [11],composite z-score [12],composite z-score [13],composite z-score [14],z-score [15],composite z-score (Lefty1),composite z-score [16],z-score [17]
CCOC(=O)[C@H](Cc1ccccc1)NC(=O)CCC1CC(OC(=O)NCCc2ccc(F)cc2)CC2(CCCC(COC(=O)NCCC(C)C)O2)O1 (stereo not given in full),0.508,1.05 (inactive),0.0939,-0.114,0.28,1.17,-0.0236,1.31,0.0858,0.831,1.05,1.12,0.156,0.871,0.967,1.02,0.833,0.743,0.381,0.553 (inactive)
CCN1C(=O)[C@H]2[C@H]3[C@H](O)[C@H](O)CC(=NO[C@@H]4O[C@H](CO)[C@@H](O)[C@H](O)[C@H]4O)[C@H]3CC[C@H]2C1=O,-0.0203,0.121 (inactive),-0.0783,-0.148,-0.0497,-0.0296,0.212,-0.305,0.43,0.634,0.0595,0.512,0.026,0.16,0.442,0.922,-0.8,0.467,0.0622,0.217 (inactive)
CC(CCN1CCc2nc(-c3ccccc3)c(-c3ccccc3)cc2C1)=NO[C@H](C)c1cn([C@H](CO)Cc2ccccc2)nn1,0.901,-0.248 (inactive),-0.155,-0.161,0.367,0.585,0.0245,-0.29,0.26,0.158,0.955,0.137,0.0132,0.689,0.677,0.882,2.22,0.313,0.158,-0.595 (inactive)
CCOC(=O)CCN1C(=O)[C@H]2[C@H]3[C@H](O)[C@H](O)CC(=NOCC=C(C)CCC=C(C)C)[C@H]3CC[C@H]2C1=O,-0.269,-0.113 (inactive),0.179,-0.167,-0.276,-0.405,-0.192,0.458,-0.178,0.116,-1.12,-0.251,-0.0341,-0.161,-0.975,0.404,0.64,-0.893,-0.503,0.0499 (inactive)
COc1ccc(COC(=O)NN=C2C[C@@H](O)[C@@H](O)[C@@H]3[C@@H]4C(=O)N([C@@H](C)c5ccccc5)C(=O)[C@@H]4CC[C@H]23)cc1,0.434,-0.259 (inactive),0.24,0.867,-0.277,0.232,-0.266,-0.638,-0.217,0.0744,-0.485,-0.521,-0.393,-0.137,-0.528,-0.509,-0.419,-0.794,0.271,0.779 (inactive)
CCOC(=O)[C@H](Cc1ccccc1)NC(=O)CCC1CC(OC(=O)NCc2ccc3c(c2)OCO3)CC2(CCCC(COC(=O)NCCOC)O2)O1 (stereo not given in full),-0.756,0.0786 (inactive),0.163,-0.0785,0.134,0.577,-0.172,1.3,0.379,1.06,0.431,1.14,-0.341,0.69,0.808,0.455,-0.599,1.26,0.581,0.724 (inactive)
CC(CCC(=O)OC[C@H]1O[C@H](C#Cc2ccccc2)C=C[C@@H]1Oc1ccc(C)cc1)=NOC(C)CN1CCCc2nc(C)c(C)cc21 (stereo not given in full),0.412,-0.266 (inactive),-0.0647,-0.0793,-0.0994,1.12,-0.114,1.14,0.281,0.924,1.09,0.886,0.659,0.564,0.686,0.507,0.238,0.596,0.418,0.0139 (inactive)
